The values that follow come from PubChem BioAssay (NCATS).

Records with an inconclusive call do not appear. Activity calls are given as the source filed them. Unless noted, calls come from the whole dose curve.

Assay [1] is described as follows: qHTS for Inhibitors of the Functional Ribonucleoprotein Complex (vRNP) of Lassa (LASV) Arenavirus: LASV Primary Screen - GLuc reporter signal (AID 1347082; calls by dose curve; tested in HEK293 reporter line; note: nearly all actives have a fitted effect of over 60% in size). (In qHTS, concentration-response curves come from the screen itself.)
Assay [2] in a line: qHTS for Inhibitors of the Functional Ribonucleoprotein Complex (vRNP) of Lassa (LASV) Arenavirus: Viability assay - alamar blue signal for LASV Primary Screen (AID 1347083; calls by dose curve; tested in HEK293 reporter line; note: nearly all actives have a fitted effect of over 80% in size).
Assay [3] in a line: qHTS for Inhibitors of the Functional Ribonucleoprotein Complex (vRNP) of Lymphocytic Choriomeningitis Arenaviruses (LCMV): Viability assay - alamar blue signal for LCMV Primary Screen (AID 1347085; calls by dose curve; tested in HEK293 reporter line; note: nearly all actives have a fitted effect of over 80% in size).
Assay [4] addresses Nucleoprotein (Lymphocytic choriomeningitis virus (strain Armstrong)) (UniProt P09992). Briefly: qHTS for Inhibitors of the Functional Ribonucleoprotein Complex (vRNP) of Lymphocytic Choriomeningitis Arenaviruses (LCMV): LCMV Primary Screen - GLuc reporter signal (AID 1347086). Note: nearly all actives have a fitted effect of over 70% in size.
Potency is the fitted concentration of half-maximal effect.

Chain of Nucleoprotein (Lymphocytic choriomeningitis virus (strain Armstrong)) (P09992 whole entry, looked up): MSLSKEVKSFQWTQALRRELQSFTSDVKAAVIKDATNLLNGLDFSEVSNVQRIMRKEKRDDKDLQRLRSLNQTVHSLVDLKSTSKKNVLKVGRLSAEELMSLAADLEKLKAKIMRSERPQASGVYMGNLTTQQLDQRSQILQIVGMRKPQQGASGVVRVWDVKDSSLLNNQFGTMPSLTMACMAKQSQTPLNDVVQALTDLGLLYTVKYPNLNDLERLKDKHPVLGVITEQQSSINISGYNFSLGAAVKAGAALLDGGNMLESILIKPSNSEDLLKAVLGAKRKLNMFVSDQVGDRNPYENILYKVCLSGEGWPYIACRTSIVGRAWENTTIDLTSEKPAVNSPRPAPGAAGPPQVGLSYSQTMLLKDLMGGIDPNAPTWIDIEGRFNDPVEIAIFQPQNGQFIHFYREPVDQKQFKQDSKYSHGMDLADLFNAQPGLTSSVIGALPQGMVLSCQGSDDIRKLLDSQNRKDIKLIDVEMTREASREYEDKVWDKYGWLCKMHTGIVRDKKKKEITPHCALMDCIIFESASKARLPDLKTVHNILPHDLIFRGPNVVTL

For the compound `CCC(=O)N[C@H]1CC[C@H](C(=O)N(C)c2ccc(-c3nc4ccccc4o3)cc2)C1`, the Potency was 9680 nM (active) in assay [1], 3430 nM (active) in assay [2], 2170 nM (active) in assay [3] and 3430 nM (active) in assay [4].

As for `CNC(=O)c1cc(Oc2ccc(NC(=O)Nc3cc(C(C)(C)C)nn3-c3ccc4ncccc4c3)c(F)c2)ccn1`, the Potency in assay [1] was 7690 nM (active); in assay [2], 19300 nM (active); in assay [3], 24300 nM (active).

In the case of `CCC(=O)N1CCN(c2ccc(-n3c(=O)ccc4cnc5ccc(-c6cnc7ccccc7c6)cc5c43)cc2C(F)(F)F)CC1`, the Potency was 38.5 nM (active) in assay [1], 15.3 nM (active) in assay [2], 27.3 nM (active) in assay [3] and 68.5 nM (active) in assay [4].

Turning to `COc1ccccc1O`, the Potency entry in assay [1], in assay [2], in assay [3] and in assay [4] was “inactive” throughout.

As for `CCc1cc(Nc2nccc(-c3c(-c4ccc(OC)c(C(=O)Nc5c(F)cccc5F)c4)nc4ccccn34)n2)c(OC)cc1N1CCC(N2CCN(S(C)(=O)=O)CC2)CC1`, the Potency entry in assay [1] and in assay [2] was “inactive” in each case. Also, in assay [3], the Potency is 21700 nM (active).

On to `O=C(O)c1ccccn1`, for which the Potency result in assay [1], in assay [2], in assay [3] and in assay [4] was “inactive” in each case.

For the compound `NC(CO)(CO)CCc1ccc(Sc2cccc(OCc3ccccc3)c2)cc1Cl`, the Potency result in assay [1], in assay [2], in assay [3] and in assay [4] was “inactive” throughout.

For the compound `COc1ncc(-c2ccc3nccc(-c4ccnnc4)c3c2)cc1NS(=O)(=O)c1ccc(F)cc1F`, the Potency in assay [1] is 48.5 nM (active); in assay [2], 9.7 nM (active); in assay [3], 17.2 nM (active); in assay [4] it was 34.3 nM (active).

As for `CC(C)(C)c1cnc(CSc2cnc(NC(=O)C3CCNCC3)s2)o1`, the Potency in assay [1] was 6110 nM (active); in assay [2], 968 nM (active); in assay [3] it was 968 nM (active).

With `Cc1ccc(C(N)=O)cc1Nc1nccc(-c2cn(C(C)C)c3cnccc23)n1`, the results for the Potency in assay [1], in assay [2] and in assay [3] were 24300 nM (active), 15300 nM (active) and 21700 nM (active), respectively.

In the case of `C1=CCOCc2cc(ccc2OCCN2CCCC2)Nc2nccc(n2)-c2cccc(c2)OCC1`, the Potency is 12200 nM (active) in assay [1], 7690 nM (active) in assay [2] and 24300 nM (active) in assay [3].

As for `CC(NCc1ccc2c(c1)nc(NC(=O)c1ccc(-c3cn[nH]c3)s1)n2CC(C)(C)O)C(C)(C)C` (stereo not given), the Potency is 1930 nM (active) in assay [1], 485 nM (active) in assay [2] and 1720 nM (active) in assay [3].

Regarding `CCCCCCCCOc1ccc(C(=O)c2ccccc2)c(O)c1`, the Potency entry in assay [1], in assay [2], in assay [3] and in assay [4] was “inactive” each time.

Take `O=C(O)CC(O)C(=O)O` (stereo not given): the Potency entry in assay [1], in assay [2], in assay [3] and in assay [4] was “inactive” in each case.

Consider `OCCCc1ccccc1`, for which the Potency result in assay [1], in assay [2], in assay [3] and in assay [4] was “inactive” throughout.

For the compound `O=c1cc(CN2CCOCC2)occ1OCCCCCSc1ccnc2cc(C(F)(F)F)ccc12`, the Potency was 21700 nM (active) in assay [1], 1930 nM (active) in assay [2], 273 nM (active) in assay [3] and 1220 nM (active) in assay [4].

`O=C(Nc1cc(Cl)cc2c1[nH]c1cnccc12)c1cccnc1`: the Potency in assay [1] was 24300 nM (active); in assay [2], 21700 nM (active); in assay [3] it was 24300 nM (active).

For the compound `O=C(NOC[C@H](O)CO)c1ccc(F)c(F)c1Nc1ccc(I)cc1F`, the Potency result in assay [1], in assay [2], in assay [3] and in assay [4] was “inactive” throughout.

Consider `O=C(C=Cc1c(C(=O)O)[nH]c2cc(Cl)cc(Cl)c12)Nc1ccccc1`, for which the Potency result in assay [1], in assay [2], in assay [3] and in assay [4] was “inactive” each time.

As to `C[C@@H](O[C@H]1OCCN(Cc2n[nH]c(=O)[nH]2)[C@@H]1c1ccc(F)cc1)c1cc(C(F)(F)F)cc(C(F)(F)F)c1`, the Potency entry in assay [1], in assay [2], in assay [3] and in assay [4] was “inactive” in each case.

Take `CCN(CC)CCOc1ccc(Nc2ncc3cc(-c4c(Cl)cccc4Cl)c(=O)n(C)c3n2)cc1`: the Potency in assay [1] was 1930 nM (active); in assay [2] it was 30.6 nM (active); in assay [3], 172 nM (active).

`Nc1nnnn1-c1ccccc1`: the Potency result in assay [1], in assay [2], in assay [3] and in assay [4] was “inactive” in each case.

On to `CC[C@@H]1C(=O)N(C)c2cnc(Nc3ccc(C(=O)NC4CCN(C)CC4)cc3OC)nc2N1C1CCCC1`, for which the Potency is 76.9 nM (active) in assay [1], 48.5 nM (active) in assay [2], 153 nM (active) in assay [3] and 30.6 nM (active) in assay [4].

Turning to `NC(=O)Nc1cc(-c2cccc(F)c2)sc1C(=O)N[C@H]1CCCNC1`, the Potency in assay [1] was 1220 nM (active); in assay [2] it was 306 nM (active); in assay [3] it was 1530 nM (active); in assay [4], 3430 nM (active).

In the case of `CCOC(CN1C(=O)[C@](CC(=O)Nc2ccc(C)cc2)(NC(=O)Nc2ccc(C)cc2)c2ccccc21)OCC`, the Potency result in assay [1], in assay [2], in assay [3] and in assay [4] was “inactive” in each case.

In the case of `[O-][n+]1cccc(CO)c1`, the Potency result in assay [1], in assay [2], in assay [3] and in assay [4] was “inactive” each time.

In the case of `CCN(CC)CCn1c(=O)c(Cc2ccc(OC)cc2)nc2ccccc21`, the Potency entry in assay [1], in assay [2], in assay [3] and in assay [4] was “inactive” in each case.
